Source: PubChem BioAssay
Calls of active or inactive are those of the source. Unless noted, how the calls were made is not given here.

Tests used:
[1] = tested on: XIP peptide (Xip251-270) binding; experiment: small-molecule binders of XIP peptide, primary screen, biochemical, small-molecule microarray, fluorescence 635/667 nm, 0.1 µg/mL protein (AID 1182); settings: fluorescent protein binding, 635 nm, higher = more signal, called active from +8 up or from −8 down
XIP peptide (Xip251-270) = experiment: small-molecule binders of XIP peptide, primary screen, biochemical, small-molecule microarray, fluorescence 635/667 nm, 0.5 µg/mL protein (AID 1183); settings: small-molecule microarray binding, fluorescence 635 nm; higher = more signal
[2] = Plasmodium falciparum growth inhibition, primary screen, strain 3D7, DAPI fluorescence, 100 nL (AID 1184);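 further: parasites grown inside human red blood cells in medium with human serum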; settings: P. falciparum 3D7 growth, 3 d, higher = more signal
[3] = target: Homeobox protein Hox-A13 (Mus musculus) (UniProt Q62424); experiment: inhibitors of HoxA13-DNA binding, primary screen, biochemical, fluorescence polarization, labeled oligonucleotide (AID 1185); settings: 15 min, higher = more signal, called active from +8 up or from −8 down
Sequence of Homeobox protein Hox-A13 (Mus musculus) (Q62424 whole entry, looked up): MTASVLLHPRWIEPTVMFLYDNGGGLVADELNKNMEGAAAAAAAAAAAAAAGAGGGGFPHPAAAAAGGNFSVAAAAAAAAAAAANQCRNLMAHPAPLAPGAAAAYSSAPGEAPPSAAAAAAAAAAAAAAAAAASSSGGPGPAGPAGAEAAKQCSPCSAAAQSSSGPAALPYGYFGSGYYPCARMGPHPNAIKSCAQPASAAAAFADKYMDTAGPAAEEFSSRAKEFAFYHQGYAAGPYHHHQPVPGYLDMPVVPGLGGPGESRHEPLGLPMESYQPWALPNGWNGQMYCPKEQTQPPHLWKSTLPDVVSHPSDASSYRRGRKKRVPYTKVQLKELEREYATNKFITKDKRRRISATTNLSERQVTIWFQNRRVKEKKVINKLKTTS

[4] = inhibitors of hydroxyurea-induced Chk1 phosphorylation, primary screen, imaging, HeLa, phospho-Chk1 antibody, percent positive cells (AID 1186); settings: hydroxyurea-induced phospho-Chk1 immunofluorescence imaging, higher = more signal
[5] = inhibitors of hydroxyurea-induced Chk1 phosphorylation, primary screen, imaging, HeLa, phospho-Chk1 nuclear intensity (AID 1187); settings: hydroxyurea-induced phospho-Chk1 immunofluorescence imaging, higher = more signal

| Structure (SMILES) | composite z-score [1] | composite z-score (XIP peptide (Xip251-270)) | z-score [2] | z-score [3] | z-score [4] | z-score [5] |
| --- | --- | --- | --- | --- | --- | --- |
| COc1ccc([Si](C)(C)[C@H]2[C@H](CC(=O)N(CCO)Cc3ccccc3)O[C@@]3(C(=O)N(Cc4cccc(N5C(=O)c6cccc7cccc5c67)c4)c4ccccc43)[C@@H]2C)cc1 | 0.719 (inactive) | 0.6 | -2.72 | -1.4 (inactive) | -1.31 (inactive) | -1.11 (inactive) |
| O=C1O[C@@H](c2ccccc2)[C@@H](c2ccccc2)N2[C@@H](c3ccc(O)cc3)[C@]3(C(=O)Nc4ccccc43)[C@@H](C(=O)N3CCCCCCC3)[C@H]12 | 3.19 (inactive) | 0.862 | -1.54 | 3.1 (inactive) | 0.242 (inactive) | 0.883 (inactive) |
| CN1C(=O)C2C=CC(C(O)C(C)(C)C)N(Nc3ccccc3)C2C1=O (stereo not drawn) | 0.127 (inactive) | 0.403 | 0.987 | -0.565 (inactive) | -0.415 (inactive) | -0.815 (inactive) |
| COCCOC(=O)N1C(=O)[C@@]2(c3cc(C#CCC(C(=O)OC)C(=O)OC)ccc31)[C@H](c1ccccc1OCCO)N1[C@H](c3ccccc3)[C@H](c3ccccc3)OC(=O)[C@H]1[C@@H]2C(=O)Nc1nc2ccccc2s1 | 0.83 (inactive) | 0.862 | -1.53 | 3.51 (inactive) | -0.5 (inactive) | -0.31 (inactive) |
| C[N+](C)(C)CCCC[C@@H]1NC(=O)[C@@H]2C[C@H](C(=O)NCCCCCCNC(=O)CS)[C@H](c3cccc(OCCO)c3)N2C1=O | 0.339 (inactive) | 0.623 | -0.198 | -3.62 (inactive) | -0.38 (inactive) | -0.386 (inactive) |
| C#C[C@H]1Oc2ccccc2S(=O)(=O)N2CCC[C@@H]12 | -0.267 (inactive) | -0.286 | 0.562 | -1.15 (inactive) | 0.528 (inactive) | 0.526 (inactive) |
| COCCOC(=O)N1C(=O)[C@@]2(c3cc(C#CC4=CCCCC4)ccc31)[C@H](c1ccc(OCCO)cc1)N1[C@H](c3ccccc3)[C@H](c3ccccc3)OC(=O)[C@H]1[C@@H]2C(=O)Nc1nc2ccccc2s1 | -0.166 (inactive) | 0.622 | -1.29 | 3.94 (inactive) | -0.446 (inactive) | -1.1 (inactive) |
| O=C1NC(=O)C2C1C=CC(C(O)c1cccs1)N2Nc1ccccn1 (stereo not drawn) | 1.43 (inactive) | 0.438 | 0.197 | -5.03 (inactive) | -0.0367 (inactive) | -0.263 (inactive) |
| O=C1OCCC=C[C@H]2OC34C=CCN(c5ccc6ccccc6c5)C(=O)[C@H]3N(CCCCCCO)C(=O)[C@@H]4C12 (stereo partly drawn) | -0.0517 (inactive) | 0.79 | 0.0888 | -5.18 (inactive) | 0.183 (inactive) | 0.399 (inactive) |
| C[C@]1(C(=O)NCC(F)(F)F)c2ccccc2C(=O)N(Cc2cc(F)cc(C(F)(F)F)c2)[C@H]1c1ccc(CO)cc1 | 0.362 (inactive) | 0.473 | -1.31 | -3.68 (inactive) | 0.305 (inactive) | 0.388 (inactive) |
| COc1ccc([Si](C)(C)[C@@H]2[C@@H](CCO)O[C@]3(C(=O)N(Cc4cccc(N(C=O)c5ccccc5)c4)c4ccccc43)[C@H]2C)cc1 | 1.31 (inactive) | 0.675 | -2.51 | -0.551 (inactive) | -0.79 (inactive) | -0.438 (inactive) |
| C=C(C(=O)CC[C@@H](OC(=O)c1cccnc1)c1ccc(CO)o1)C(C)C | -0.239 (inactive) | 0.249 | -0.188 | -4.55 (inactive) | 0.647 (inactive) | 0.501 (inactive) |
| C=CCC(OC(C)=O)[C@@H]1[C@@H](N(Cc2cc3ccccc3o2)C(=O)c2ccc(-c3ccccc3)cc2)c2cc(OCCCO)ccc2N1C(=O)Cc1ccc2ccccc2c1 (stereo partly drawn) | -0.317 (inactive) | -0.269 | -0.835 | -0.738 (inactive) | 0.485 (inactive) | 0.467 (inactive) |
| Cc1ccc(S[C@]2(C(=O)NCCCN(C)C)CC(=O)N(Cc3ccccc3)[C@@H]2c2ccc(CO)cc2)cc1 | -0.712 (inactive) | 0.135 | -1.07 | -2.18 (inactive) | 0.327 (inactive) | 0.603 (inactive) |
| CN1C(=O)C2C(C1=O)C1C=C(c3ccc(CO)cc3)C2C(C2CC2)N1Cc1sc2ccccc2c1Cl (stereo not drawn) | 0.406 (inactive) | 0.745 | -1.9 | -3.23 (inactive) | 0.21 (inactive) | 0.442 (inactive) |
| O=C(NCC(O)CO)[C@]1(CCS(=O)(=O)c2ccccc2)N=C(c2ccc(OCCCO)cc2)O[C@@H]1c1ccccc1 (stereo partly drawn) | 1.51 (inactive) | -0.0557 | -0.434 | -7.16 (inactive) | 0.429 (inactive) | -0.0974 (inactive) |
| COCCCNC(=O)[C@@]1(C)c2ccccc2C(=O)N(Cc2ccccc2)[C@H]1c1ccc(CO)cc1 | 0.132 (inactive) | 0.947 | -1.35 | -1.86 (inactive) | -0.258 (inactive) | -0.432 (inactive) |
| O=C1OCC=C[C@H]2OC34C=CCN(c5ccc6ccccc6c5)C(=O)[C@H]3N(CCO)C(=O)[C@@H]4[C@@H]12 (stereo partly drawn) | 0.594 (inactive) | 0.605 | 0.666 | -5.78 (inactive) | 0.0775 (inactive) | 0.219 (inactive) |
